The structures appear in SMILES notation. Results filed as inconclusive are left out. A call without a number means that no potency is given here. Active and inactive are the calls of the source. Calls follow the shape of the dose curve; as a rule, active = well fitted activation curve with a large enough effect in the repeat runs; inconclusive = weak or mixed curves; inactive = flat fitted curve, though single readings scatter.
Potency is read from the fitted curve at half-maximal effect.

The nature of the assay: A CellTox Green Cytotoxicity Assay to monitor cytotoxicity in HEK293 cells - 40 hour (AID 1224871). Also: nearly all actives have a fitted effect of over 45% in size. The note with it: CellTox Green fluorescence; series mostly up to 76.8 µM. An excerpt:
National Center for Advancing Translational Sciences [NCATS]
NIH Chemical Genomics Center [NCGC]
U.S. Environmental Protection Agency [EPA]
National Institutes of Environmental Health Sciences [NIEHS]
National Toxicology Program [NTP]
Cell-based models are critical for drug discovery. Determining the natural cytotoxic effects resulting from test compounds is an essential research activity. A CellTox Green Cytotoxicity Assay to monitor cytotoxicity in real time of continues cell culture during 40 hours of the compound treatment was used to screen Tox21 10K library compounds in Hek293 cells. CellTox Green Cytotoxicity Assay is a nonlytic, homogeneous, biofluorescent method to measure cytotoxicity in cell culture after experimental manipulation. The assay system uses a proprietary asymmetric cyanine dye that is excluded from viable cells but preferentially stains the dead cell's DNA. […] Viable cells produce no appreciable increases in fluorescence. Therefore, the fluorescence signal produced by the binding interaction with dead cell DNA is proportional to cytotoxicity.
The mixture of Hek293 cell suspension and reagents were dispensed at 600cells/6 ul/well in 1536-well tissue culture treated black solid bottom plates using a Multidrop dispenser. After the assay plates were incubated at a 37 C/5% CO2 incubator for 5 hours, 23 nL of compounds dissolved in DMSO, positive and negative controls was transferred to the assay plate by a pintool work station. The plates were incubated at 37 C for 40 hours. The fluorescence intensity were measured at 0h, 8h, 16h, 24h, 32h and 40h time points using ViewLux plate reader during compound treatment.
Turning to `CCCCCCCC(=O)OCCCCCC`, the Potency entry is “inactive”.

As for `CC(C)N(C)C`, the Potency entry is “inactive”.

Turning to `O=C(O)CCS`, the Potency result was “inactive”.

As for `ClC1=C(Cl)C1(Cl)Cl`, the Potency result is “inactive”.

Turning to `CC(=O)OCC1=C(C(=O)O)N2C(=O)[C@@H](NC(=O)CSc3ccncc3)[C@H]2SC1`, the Potency entry is “inactive”.

In the case of `CN1C(CSCC(F)(F)F)Nc2cc(Cl)c(S(N)(=O)=O)cc2S1(=O)=O` (stereo not given), the Potency result was “inactive”.

Consider `CCN(CC)CCOC(=O)C(c1ccccc1)c1ccccc1`, for which the Potency result is “inactive”.

As to `CCCCCCCCCCCCCCCC(=O)OCC`, the Potency result is “inactive”.

Take `Cc1ccc(S(=O)(=O)NC(=O)NC2CCCCC2)cc1`: the Potency result is “inactive”.

For the compound `CC(C)C(O)C(C)(C)CO` (stereo not given), the Potency entry is “inactive”.

With `C1=CCC2CC=CC2C1` (stereo not given), the Potency entry was “inactive”.

`CC(C)(O)c1coc(S(=O)(=O)NC(=O)Nc2c3c(cc4c2CCC4)CCC3)c1`: the Potency entry is “inactive”.

As for `CC(C)OC(=O)c1ccccc1C(=O)OC(C)C`, the Potency entry was “inactive”.

For `O=C(O)CN1C(=O)c2cccc3cccc(c23)C1=O`, the Potency result is “inactive”.

As for `COc1cc(NCc2ccc3nc(N)nc(N)c3c2C)cc(OC)c1OC`, the Potency result is “inactive”.

On to `CCCCCCCCCCCCCOS(=O)(=O)O`, for which the Potency result was “inactive”.

In the case of `O[C@@H](CNC[C@H](O)[C@H]1CCc2cc(F)ccc2O1)[C@@H]1CCc2cc(F)ccc2O1`, the Potency is 26.8 µM (active).

With `Cc1ccc2nc(N)[nH]c(=O)c2c1Sc1ccncc1`, the Potency entry was “inactive”.

`O=C(O)c1ccc(O)cc1O`: the Potency entry is “inactive”.

Turning to `O=S(=O)(Cl)c1c(Cl)cccc1Cl`, the Potency result was “inactive”.

For the compound `CCCCCCOC(=O)CCCCC`, the Potency result is “inactive”.

Regarding `CC(C)CC(O)CC(C)C`, the Potency result was “inactive”.

For `CC(C)(C)CCCCCCOC(=O)c1ccccc1C(=O)OCCCCCCC(C)(C)C`, the Potency result is “inactive”.

On to `O=[N+]([O-])c1ccc2ncccc2c1`, for which the Potency entry was “inactive”.

For the compound `CC1CCC(C(C)CS)CC1S` (stereo not given), the Potency is 49 µM (active).

Regarding `O=P(O)(O)Oc1ccccc1`, the Potency entry was “inactive”.

For the compound `CCC(=O)OCc1ccc(OC)cc1`, the Potency result was “inactive”.

As to `COC(CC(C)CCCC(C)(C)O)OC` (stereo not given), the Potency result is “inactive”.

For the compound `NC(=O)CCCCC(N)=O`, the Potency result is “inactive”.

With `CC(O)Cn1cnc2c1c(=O)n(C)c(=O)n2C` (stereo not given), the Potency entry was “inactive”.

For the compound `COc1cc(C(C)=O)ccc1OCCCN1CCC(c2noc3cc(F)ccc23)CC1`, the Potency entry was “inactive”.

As for `CC1=CC[C@@H]2C[C@H]1C2(C)C`, the cytotoxicity increase is 2.52% [at 15.8 µM] (inactive).

Turning to `CCCOC(=O)c1c(Cl)c(Cl)c(Cl)c(Cl)c1C(=O)OCCC`, the Potency result was “inactive”.

In the case of `CNS(=O)(=O)c1cc(C(=O)N2CCC(CCN3C4CCC3CC(n3c(C)nc5ccccc53)C4)(c3cccc(F)c3)CC2)c(Cl)cc1F` (stereo not given), the Potency result is “inactive”.

Turning to `CCCCCCC(CO)CCCC` (stereo not given), the Potency result was “inactive”.

`CCSC(=O)N(CC)CC`: the Potency result is “inactive”.

Turning to `CC12CC3CC(C)(C1)CC(N)(C3)C2`, the Potency entry was “inactive”.

On to `O=c1[nH][nH]c(=O)c2cc([N+](=O)[O-])ccc12`, for which the Potency result is “inactive”.

For the compound `COc1cc(NS(=O)(=O)c2ccc(N)cc2)nc(C)n1`, the Potency entry is “inactive”.

As to `CCN(CC)c1ccc(C(=C2C=CC(=[N+](CC)CC)C=C2)c2ccc(S(=O)(=O)O)cc2S(=O)(=O)[O-])cc1`, the Potency entry was “inactive”.

Values taken from PubChem BioAssay (Tox21).
